# In PubChem BioAssay (NCI):
# Compounds without any hit were thinned out: in the full panel of roughly 83,000, 20% have a hit.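 In brief: 96-well plates, 48 h treatment, single concentration, percent growth endpoint.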 Values without a mark were called inactive. Active and inactive are the calls of the source. How the source made its calls: active means growth percent below 10; inactive means the rest.
# Test system: UACC-257 melanoma
# Experiment: NCI-60 one-dose screen, 48 h (100 = growth as untreated, 0 = no growth, -100 = all killed)
# Details: 10 µM unless noted
row,SMILES,growth
1,COc1cc(NCCCN=C(N)N)c2ncccc2c1,90.3%
2,ClCCN(CCCl)c1nc(Cl)c(C2CC(c3ccccc3)=NN2c2cc(Cl)cc(Cl)c2)s1 (configuration not stated),95.9%
3,CCCCCCCC(=O)OCC(=O)[C@]1(O)Cc2c(O)c3c(c(O)c2[C@@H](OC2CC(N)C(O)C(C)O2)C1)C(=O)c1c(OC)cccc1C3=O (some centres not stated),-98.2% (active)
4,COC[C@@H]1C[C@@]2(C)[C@@H](CC[C@@H]3[C@@H]2CC[C@@]2(C)[C@H]3CC[C@]2(C)O)CC1=O,83.2%
5,C[C@]12CC[C@@H]3c4ccc(Oc5nc(N6CC6)nc(N6CC6)n5)cc4CC[C@H]3[C@@H]1CCC2=O,65.5%
6,O=C1OCC2=C1C(c1ccccc1)c1cc3c(cc1N2)OCO3 (configuration not stated),35.2%
7,CCC1(C)CC(CCNCc2ccccc2O)(c2ccc(C)cc2)CCO1 (configuration not stated),107%
8,ClCCN(CCCl)Cc1ccc(Nc2ccnc3cc(Cl)ccc23)cc1,56.2%
9,c1ccc(Nc2nc(-c3ccccc3)c[se]2)cc1,98.6%
10,CCCc1cc(O)c2c3c(c(=O)oc2c1)CN(C)CC3,68.5%
11,ClCCN(CCCl)c1ccc(/C=N/Nc2ncnc3nc[nH]c23)cc1,106%
12,CCC1(C(C)C)C(=O)NC(=S)NC1=O,92.2%
13,CC(C)(N)Cc1ccccc1,101%
14,CC1(C)N=C(N)N=C(N)N1c1cccc(CCCCc2ccc(Cl)c(S(=O)(=O)F)c2)c1,33.6%
15,COc1cc(C=C2c3ccccc3C(=O)c3ccccc32)ccc1OCCCCOc1cc2c(cc1OC)C(=O)N1CCCC1C=N2 (configuration not stated),-73.3% (active)
16,C[CH2][Sn]([Cl])([Cl])[CH2]C.Oc1ccccc1C=NCCN=Cc1ccccc1O,94.1%
17,COc1ccc(O)c(CNC(=O)CN2CCCC2=O)c1,104%
18,CCOC(=O)C(Cc1ccc(N(CCCl)CCCl)cc1)NC(=O)C(CC(C)C)NC(C)=O (configuration not stated),24.2%
19,C[C@]12CC[C@H]3[C@@H](CC[C@]4(O)C[C@@H](O[C@@H]5O[C@H](CO)[C@@H](O[C@@H]6OC[C@@H](O)[C@H](O)[C@H]6O)[C@H](O)[C@H]5O)CC[C@]34C=O)[C@@]1(O)CC[C@@H]2C1=CC(=O)OC1,-3.23% (active)

row,SMILES,growth
1,Clc1ccc2nnnn2n1,41.1%
2,CC1(C)N=C(N)N=C(N)N1c1ccc(CCCCc2ccc(Cl)c(S(=O)(=O)F)c2)c(Cl)c1,18.3%
3,CC(=O)[O][Hg][c]1c(N)c(C)cc(C)c1F,31%
4,O=C(NCCN1CC1)C(=O)NCCN1CC1,85.1%
5,[Au+].[N-]=C=O.c1ccc(CN2[CH-]N(Cc3ccccc3)C(c3ccccc3)=C2c2ccccc2)cc1,99.8%
6,O=C(O)CNC(=O)C(Cl)(Cl)Cl,88%
7,N#C[Se]Cc1cc(-c2ccccc2)n(-c2ccc(S(N)(=O)=O)cc2)n1,-70.2% (active)
8,CCCCCC1(CCBr)C(=O)NC(=O)NC1=O,91%
9,O=C(O)C(O)C(O)C1[O][Sb]([c]2ccc([N+](=O)[O-])cc2)[O]C1CO (configuration not stated),95.7%
10,O=Cc1cn(Cc2ccc(Cl)cc2)c2ccccc12,21.8%
11,COc1cc(NC(C)CCCNC2CN3CCC2CC3)c2ncccc2c1 (configuration not stated),39.9%
12,Cc1ccc(C(=O)NCCCOc2ccc(N)cc2Cl)cc1S(=O)(=O)F,87.1%
13,CC(=O)OCC1O[C@@H]([S-])C(OC(C)=O)[C@H](OC(C)=O)[C@@H]1OC(C)=O.[Au+].c1ccc(CN2[CH-]N(Cc3ccccc3)C(c3ccccc3)=C2c2ccccc2)cc1,65.5%
14,O=C(Nc1ccc(Cl)cc1)Nc1nccs1,44.3%
15,Clc1ccc(COC(Cn2ccnc2)c2ccc(Cl)cc2Cl)cc1 (configuration not stated),61.9%
16,CC1CCCC(C[N+](C)(C)C)C1=O (configuration not stated),112%
17,CC(=O)/C=C/c1ccc2c(c1)OCO2,91.7%
18,O=C(O)c1ccc([S-])cc1.[Au+].c1ccc(CN2[CH-]N(Cc3ccccc3)C(c3ccccc3)=C2c2ccccc2)cc1,-19.1% (active)
